This note sets out measurements from PubChem BioAssay (NCI).

The structures appear in SMILES notation. This is part of a sample that, as a whole, favours compounds with a hit. Of some 83,000 tested, about 20% had one in any assay.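 Single-dose data. Exposure time 48 hours. Values below 10 considered active.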 Unmarked numbers belong to inactive results. The source made the active and inactive calls.

Test systems include HCT-15 colon; HT29 colon; SNB-19 CNS; U251 CNS; PC-3 prostate; SK-MEL-5 melanoma; UACC-62 melanoma; LOX IMVI melanoma; SK-MEL-2 melanoma; SN12C renal; UO-31 renal; TK-10 renal; ACHN renal; CAKI-1 renal; A498 renal; CCRF-CEM leukemia; MOLT-4 leukemia; EKVX NSCLC; SK-MEL-28 melanoma.
Test in all cases: NCI-60 one-dose screen, 48 h (100 = growth as untreated, 0 = no growth, -100 = all killed)
Holding throughout (conditions): 10 µM unless noted

In the case of `O=S(=O)(NCCNc1nccc(-c2c(-c3cccc(O)c3)nc3sccn23)n1)c1ccc(F)cc1`, the growth with HCT-15 colon was 81%; in the test with HT29 colon, 38.3%; in the test with SNB-19 CNS, 111%; with U251 CNS, 79.4%; with PC-3 prostate, 65.7%; with SK-MEL-5 melanoma, 39.8%. The growth in the test with UACC-62 melanoma is 16.7%; in the test on LOX IMVI melanoma, 38.5%; with SK-MEL-2 melanoma it was 41.7%; in the test with SN12C renal, 63.9%; in the test on UO-31 renal, 83.4%; in the test with TK-10 renal it was 108%. Also, the growth with ACHN renal was 60.2%; in the test on CAKI-1 renal it was 82.7%; in the test with A498 renal, 76.4%; in the test on CCRF-CEM leukemia, 41.7%; in the test with MOLT-4 leukemia it was 44.5%.

For the molecule `NC(=O)c1c(NC(=S)Nc2ccc(OC(F)(F)F)cc2)sc2c1CCC1(C2)OCCO1`, the growth was 97.5% in the test on HCT-15 colon; 95.6% with HT29 colon; 97.5% with SNB-19 CNS; 97.2% with U251 CNS; 92.6% in the test on PC-3 prostate; 98.2% in the test with SK-MEL-5 melanoma. Further, the growth in the test with UACC-62 melanoma was 77.1%; in the test with LOX IMVI melanoma it was 98%; in the test on SK-MEL-2 melanoma, 93.9%; in the test on EKVX NSCLC, 93.1%; in the test with SN12C renal, 95.4%; with UO-31 renal, 88%. Moreover, the growth with TK-10 renal is 106%; in the test with ACHN renal, 99.9%; in the test with CAKI-1 renal it was 93.6%; in the test with A498 renal, 90.4%; in the test with CCRF-CEM leukemia, 93.8%; in the test on MOLT-4 leukemia, 87.3%.

In the case of `Nc1cc2c(cc1C(=O)c1cccc(F)c1)OCCO2`, the growth is 93.9% with HCT-15 colon; 100% in the test on HT29 colon; 97.1% in the test with SNB-19 CNS; 94% with U251 CNS; 94.9% in the test on PC-3 prostate; 109% with SK-MEL-5 melanoma. In addition, the growth in the test on UACC-62 melanoma was 104%; in the test with LOX IMVI melanoma it was 95.6%; in the test on EKVX NSCLC, 92.5%; with SN12C renal, 90.1%; in the test on UO-31 renal, 68.8%; in the test on TK-10 renal it was 94%. For the same molecule, the results for the growth with ACHN renal, in the test with CAKI-1 renal and in the test with A498 renal were 105%, 88.4% and 96.5%, respectively.

For `CC[N+](CC)=c1cc2oc3cc(N(C)C)ccc3nc-2cc1C`, the growth in the test on HCT-15 colon was 47.4%; in the test on HT29 colon, 28.3%; in the test with SNB-19 CNS, 31.8%; in the test on U251 CNS it was 1.74% (active); in the test on PC-3 prostate it was 10.8%; in the test on SK-MEL-5 melanoma it was 7.58% (active). Besides, the growth in the test on UACC-62 melanoma was 62.7%; in the test with LOX IMVI melanoma, 16.8%; in the test on SK-MEL-2 melanoma it was 19.4%; in the test with EKVX NSCLC, 3.38% (active); in the test with SN12C renal it was 6.42% (active); with UO-31 renal it was 39.6%. The growth in the test on TK-10 renal was 54.6%; with ACHN renal, 73%; with CAKI-1 renal, 46.7%; with A498 renal, 99.2%; in the test on CCRF-CEM leukemia, 28.2%; with MOLT-4 leukemia, 21.8%.

Turning to `O=C1c2ccccc2-c2ccccc2C1(Cl)Cl`, the growth is -60.2% (active) in the test on HCT-15 colon; -38.4% (active) in the test on HT29 colon; -83.5% (active) with SNB-19 CNS; -90.1% (active) in the test on U251 CNS; -29.5% (active) with PC-3 prostate; -95.5% (active) with SK-MEL-5 melanoma. The growth in the test with UACC-62 melanoma is -83.4% (active); in the test with LOX IMVI melanoma, -31.8% (active); in the test on SK-MEL-2 melanoma, -71% (active); in the test on EKVX NSCLC, -93.2% (active); in the test with SN12C renal it was -76.1% (active); with UO-31 renal, -100% (active). Further, the growth in the test with TK-10 renal was 90%; in the test with ACHN renal it was -67% (active); in the test on CAKI-1 renal it was -92.1% (active); in the test with A498 renal it was 101%; in the test with CCRF-CEM leukemia it was 11.2%; in the test on MOLT-4 leukemia, 0.097% (active).

`C/C=C(\C)C(C(=O)NC1CCCCC1)N(C(=O)C1CCc2cc(F)ccc2O1)c1ccc(Cl)cc1` (configuration not stated): the growth was 101% in the test with HCT-15 colon; 98.7% in the test with HT29 colon; 97.8% in the test on SNB-19 CNS; 102% with U251 CNS; 94.5% in the test with PC-3 prostate; 97.2% in the test on SK-MEL-5 melanoma. The growth with UACC-62 melanoma was 92.3%; in the test with LOX IMVI melanoma, 94.1%; in the test on SK-MEL-2 melanoma it was 103%; with EKVX NSCLC it was 94.2%; with SN12C renal, 106%; in the test with UO-31 renal it was 92.6%. Besides, the growth was 96.2% with TK-10 renal; 115% in the test with ACHN renal; 109% in the test with A498 renal; 101% in the test with CCRF-CEM leukemia; 95.4% in the test on MOLT-4 leukemia.

For the molecule `CC1CN(c2oc(-c3ccccc3)nc2C#N)CC(C)O1` (configuration not stated), the growth in the test on HCT-15 colon was 103%; in the test on HT29 colon, 106%; with SNB-19 CNS, 100%; with U251 CNS, 103%; in the test with PC-3 prostate it was 102%; in the test on SK-MEL-5 melanoma, 93.1%. Also, the growth was 97% with UACC-62 melanoma; 104% with SK-MEL-28 melanoma; 102% with SK-MEL-2 melanoma; 92.6% with EKVX NSCLC; 97.9% in the test on SN12C renal; 95.2% with UO-31 renal. For the same molecule, the growth with TK-10 renal was 116%; in the test with ACHN renal it was 103%; in the test on CAKI-1 renal, 87%; with A498 renal, 93.8%; in the test with CCRF-CEM leukemia, 104%; in the test with MOLT-4 leukemia, 103%.

As for `C/C=C/C1=CN2C(=O)c3cc(OC4OC(C)C(NC)C(C)(O)C4O)c(C)cc3N=C[C@@H]2C1` (some centres not stated), the growth in the test on HCT-15 colon is 4.13% (active); in the test on HT29 colon it was 5.72% (active); with SNB-19 CNS it was 14.7%; with U251 CNS it was 9.48% (active); in the test on PC-3 prostate, 7.19% (active); with SK-MEL-5 melanoma, -51.3% (active). For the same molecule, the growth in the test on UACC-62 melanoma was -80.4% (active); in the test with LOX IMVI melanoma, -11.2% (active); with SK-MEL-2 melanoma, 27.8%; with EKVX NSCLC, 6.04% (active); in the test with SN12C renal, 4.16% (active); in the test on UO-31 renal it was -34.5% (active). Also, the growth with TK-10 renal was 22.3%; with ACHN renal, -4.55% (active); with CAKI-1 renal, -8.21% (active); in the test on A498 renal, -77.5% (active); in the test with CCRF-CEM leukemia it was 0.51% (active); with MOLT-4 leukemia, 2.77% (active).

For `C=C1CCC2C3(C)COC(C)(C)OC3CCC2(C)C1C/C=C1/C(=O)OCC1Oc1ccccc1OC` (configuration not stated), the growth is 43% in the test with HCT-15 colon; 56.4% in the test with HT29 colon; 88.7% in the test with SNB-19 CNS; 100% in the test with U251 CNS; 90.5% in the test with PC-3 prostate; 95.4% in the test on SK-MEL-5 melanoma. Besides, the growth is 80.4% in the test with UACC-62 melanoma; -3.97% (active) in the test on LOX IMVI melanoma; 95.6% in the test with SK-MEL-2 melanoma; 96.5% in the test on EKVX NSCLC; 84.2% in the test with SN12C renal; 83.5% in the test with UO-31 renal. Besides, the growth in the test with TK-10 renal is 139%; with ACHN renal, 79.9%; in the test on CAKI-1 renal it was 90.6%; in the test with A498 renal, 110%; in the test on CCRF-CEM leukemia, 13.3%; in the test with MOLT-4 leukemia, 77.7%.
